Outcome and AC50 data for 15 compounds are collected here from PubChem BioAssay (EPA / NIEHS).

SMILES strings stand for the structures. Active and inactive are the calls of the source. How the source made its calls: active means hit-call score of the fitted dose curve at least 0.9, where 1 is the maximum; inconclusive means response in the unintended direction; inactive means score below 0.9.

A short description of this experiment: CPHEA_Stoker_NIS_Cytotoxicity: Cytotoxicity Assessment for CPHEA's Radioactive Iodide Uptake (RAIU) Assay for Sodium/Iodide Symporter (NIS) Inhibition, Stoker and Laws Labs (AID 2283897).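 On AC50: active means loss of ATP signal versus DMSO meaning cytotoxicity.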 The essentials:
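CellTiter-Glo ATP luminescence gauged viability in HEK293T cells expressing human NIS after 2 h chemical exposure. Concentrations ran 0.001–100 uM in 0.5% DMSO; DMSO served as baseline for the loss-of-signal fit.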
As to `O=C(OCCCCCCOC(=O)c1ccccc1)c1ccccc1`, the outcome was inactive.
The same measure, in the same setting: in the case of `CN(C)C(=O)C1(N2CCCCC2)CCN(CC[C@@]2(c3ccc(Cl)c(Cl)c3)CN(C(=O)c3ccccc3)CCO2)CC1` it was “inactive”; in that of `CCCCOC(=O)CC(CC(=O)OCCCC)(OC(C)=O)C(=O)OCCCC`, “inactive”.
For the compound `CC(C)(c1cc(Br)c(O)c(Br)c1)c1cc(Br)c(O)c(Br)c1`, the AC50 is 13.6 µM (active).
Same read-out and setting: next, `NCc1cccc(C2CCN(C(=O)c3ccc(C#Cc4ccccc4F)o3)CC2)c1`: 16.3 µM (active).
`CC(C)(O)c1ccc(CNC(=O)c2cccnc2Oc2ccc3nonc3c2)cc1`: the result was inactive.
With `CN1C(=O)N(c2ccccc2Br)Cc2cnc(Nc3ccc4c(c3)OCC(CO)O4)nc21` (stereo not given), the outcome was inactive.
`CC/C(=C(/CC)c1ccc(O)cc1)c1ccc(O)cc1`: the AC50 is 9.92 µM (active).
With `CC(=O)N1CCN(c2ccc(OC[C@H]3CO[C@](Cn4ccnc4)(c4ccc(Cl)cc4Cl)O3)cc2)CC1`, the AC50 is 9.92 µM (active).
With `Clc1cc(Cl)c2c(c1)N=C1CCCCCN1C2`, the outcome was inactive.
With `CCOC(=O)O[C@H](C)OC(=O)c1ccc2c(c1)cc(C(=O)NC1CCN(C(C)C)CC1)n2Cc1cc(-c2ccc(Cl)s2)on1`, the AC50 is 9.92 µM (active).
For the compound `O=c1[nH]sc2ccccc12`, the result was inactive.
Regarding `O=C1c2ccccc2C(=O)N1CCc1noc(-c2ccc(CN3CCCCCC3)s2)n1`, the AC50 was 11.5 µM (active).
Still for that read-out and setting: next, `Clc1ccccc1C(c1ccccc1)(c1ccccc1)n1ccnc1`: 9.92 µM (active).
With `CCN(Cc1cccnc1)C(=O)c1cccc(Cl)c1[C@]1(C)C(=O)N(Cc2ccc(OC)cc2OC)c2ccc(Cl)cc21`, the result was inactive.
